According to PubChem BioAssay (NCATS):
Results filed as inconclusive are left out. Calls of active or inactive are those of the source. The call rests on the fitted dose curve; in most records, active means well fitted curve in the direction sought with a large enough effect; inconclusive means small, poorly fitted or top-dose-only effect, or another doubt; inactive means no such curve, though single readings can be large; an effect the other way counts as inactive or inconclusive.

Columns and labels:
[1] = qHTS to identify inhibitors of the type 1 interferon - major histocompatibility complex class I in skeletal muscle: primary screen against the NCATS LOPAC collection (AID 1347405); settings: iHSKM muscle cells, IFN-b-induced MHC-I HiBiT luminescence, 24 h; series mostly up to 45.9 µM;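 further: lytic HiBiT luminescence reporting HLA-B protein level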; further: potency means the concentration at half of the fitted maximal effect; on activity change, negative = inhibition: on the % scale 0 is the no-effect control and ±100 the full control effect
In short: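 First, engineered myoblasts carrying HLA-B-HiBiT were seeded in medium lacking dexamethasone with 4 ng/ml IFN-beta. After 1 hr, compounds were pinned in (top 46 uM final, 7 points). After 24 hrs at 37 C, luminescence was measured following 10 min lysis.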

[2] = qHTS to identify inhibitors of the type 1 interferon - major histocompatibility complex class I in skeletal muscle: primary screen against the NCATS Pharmaceutical Collection (AID 1347407); settings: human skeletal muscle cells, IFN-b-induced MHC-I HiBiT luminescence, 24 h; series mostly up to 45.9 µM;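 further: luminescence of HiBiT knocked into endogenous HLA-B as interferon-induced MHC class I level; on the % scale 0 is the no-effect control and ±100 the full control effect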
In short: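 Immortalized human myoblasts (C25cl48) with HiBiT knocked into endogenous HLA-B*08:01 were stimulated with 4.0 ng/ml IFN-beta and treated with compounds ([…] top 46 uM) for 24 hrs at 37 C. HiBiT lytic luminescence read.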

[3] = qHTS for inhibitors of adenylyl cyclases using a fission yeast platform: a pilot screen against the NCATS LOPAC library (AID 1347410);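 further: plate controls were DMSO vehicle for no effect and DPI positive control for full effect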; settings: S. pombe CHP2027, fbp1-GFP fluorescence, 18 h, yeast expressing mammalian AC9 and human GNAS; series mostly up to 57.5 µM
In short: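 S. pombe CHP2027 (AC9-GNAS-PDE4D2) carrying PKA-repressed fbp1-GFP, incubated 18 h at 30C in EMM with LOPAC compounds at up to 57 uM. GFP gain-of-signal read by laser scanning cytometry; DMSO negative control.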

[4] = biological target: Protein phosphatase 1D (Homo sapiens) (UniProt O15297); experiment: Rhodamine-PBP qHTS Assay for Modulators of WT P53-Induced Phosphatase 1 (WIP1) (AID 1347425); settings: recombinant WIP1, Rhodamine-PBP phosphate fluorescence, real-time; series mostly up to 57.5 µM; further: % of control where 0% means no effect
In short: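 WIP1 (5 nM final) was preincubated with compound for 1 hour at room temperature. It then dephosphorylated 10 uM VEPPL-pS-QETFS peptide in Tris-HCl pH 7.5 with 30 mM MgCl2. Released Pi was detected by 10 uM Rh-PBP fluorescence (ex 525/em 598 nm) read at 1-min intervals for 11 min, as delta f1 - f0.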

[5] = Validation qHTS assay for inhibitors of Activation Induced Cytidine Deaminase (AID): UDG Counterscreen signal (AID 1347427); settings: biochemical UDG counterscreen, fluorescence signal; series mostly up to 115 µM; further: 0% is about no effect
In short: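 Fluorescence at 560 nm excitation, 665 nm emission reports UDG signal after 250 mM NaOH (2x) addition and 30 min. Enzymes (AID 1 uM, UDG 2 U/mL, at 4/3x) preincubated 10 min with compound, then 4 h with 4x 250 nM DJC20/DJC23 substrate at room temperature.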

[6] = Primary qHTS for inhibitors of La Crosse Virus (LACV) - induced cell death in SH-SY5Y cells (AID 1508616); settings: SH-SY5Y LACV cytopathicity rescue, ATP luminescence, 6 d; series mostly up to 9.63 µM; further: potency means the concentration at half of the fitted maximal effect;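 on activity change: top concentration of the series differs between compounds; 0% = infected DMSO wells and 100% = uninfected DMSO wells; higher means more rescue of cells from virus-induced death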
In short: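 SH-SY5Y, 6000 cells/well; cpd via pin tool in DMSO; LACV 0.01 MOI; 6 d 37C 5% CO2; ATPLite, 5 min RT; luminescence normalized to ±virus DMSO controls.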

[7] = biological target: Single-stranded DNA cytosine deaminase (Homo sapiens) (UniProt Q9GZX7); experiment: Validation qHTS assay for inhibitors of Activation Induced Cytidine Deaminase (AID): AID signal (AID 1347429); settings: Recombinant AID, FRET ssDNA deamination with UDG, fluorescence; series mostly up to 115 µM; further: on the % scale 0 is the no-effect control and ±100 the full control effect
In short: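 Steps: dispense AID with UDG; pin-transfer compound up to 114 uM final; add DJC20/DJC23 substrate and hold 4 hr at room temperature; add NaOH, hold 30 min; read FRET signal (540/590 nm).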

[8] = biological target: Protein phosphatase 1D (Homo sapiens) (UniProt O15297); experiment: RapidFire Mass Spectrometry qHTS Assay for Modulators of WT P53-Induced Phosphatase 1 (WIP1) (AID 1347424); settings: WIP1 dephosphorylation of phosphopeptide, RapidFire MS; series mostly up to 63 µM;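 further: amount of dephosphorylated VEPPL-S-QETFS peptide product formed by WIP1; plate controls were DMSO wells for no effect and GSK830371 inhibitor control at 10 µM for full effect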
In short: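 Mass-spectrometric measurement of dephosphorylated peptide after a 5 min room-temperature reaction of 10 nM WIP1 with 2 uM phosphopeptide, following 1 h compound preincubation in 30 mM MgCl2 buffer.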

Chain of Protein phosphatase 1D (Homo sapiens) (O15297 whole entry, looked up): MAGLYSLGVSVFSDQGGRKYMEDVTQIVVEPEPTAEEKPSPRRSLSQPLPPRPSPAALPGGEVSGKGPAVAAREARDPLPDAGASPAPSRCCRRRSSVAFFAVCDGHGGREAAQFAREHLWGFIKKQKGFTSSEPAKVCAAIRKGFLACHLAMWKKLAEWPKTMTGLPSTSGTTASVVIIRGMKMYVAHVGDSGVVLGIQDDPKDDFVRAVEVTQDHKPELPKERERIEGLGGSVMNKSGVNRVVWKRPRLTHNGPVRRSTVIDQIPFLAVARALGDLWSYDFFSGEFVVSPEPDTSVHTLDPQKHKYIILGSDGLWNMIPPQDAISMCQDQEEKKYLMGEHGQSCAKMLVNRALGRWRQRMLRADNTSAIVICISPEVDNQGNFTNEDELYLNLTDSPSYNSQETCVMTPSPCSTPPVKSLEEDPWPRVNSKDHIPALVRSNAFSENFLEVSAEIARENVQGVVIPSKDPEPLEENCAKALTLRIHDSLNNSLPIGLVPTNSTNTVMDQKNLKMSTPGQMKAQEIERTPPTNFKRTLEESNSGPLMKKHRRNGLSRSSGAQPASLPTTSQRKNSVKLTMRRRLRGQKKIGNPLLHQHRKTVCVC
Chain of Single-stranded DNA cytosine deaminase (Homo sapiens) (Q9GZX7 whole entry, looked up): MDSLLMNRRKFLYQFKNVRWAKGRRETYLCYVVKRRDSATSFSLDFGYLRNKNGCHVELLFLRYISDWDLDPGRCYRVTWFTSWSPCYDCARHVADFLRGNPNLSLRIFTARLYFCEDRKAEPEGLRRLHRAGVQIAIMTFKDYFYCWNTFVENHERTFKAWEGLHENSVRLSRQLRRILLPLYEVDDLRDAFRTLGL

Brc1c(NC2=NCCN2)ccc2nccnc12
inactive: Potency [1] | Potency [2] | outcome [3] | outcome [4] | outcome [5] | Potency [6]

CC1=C(C)C(=O)C(CCCCC#CCCCC#CCO)=C(C)C1=O
inactive: Potency [1] | Potency [2] | outcome [3] | outcome [4] | outcome [5] | Potency [7] | Potency [6]

CC(C(=O)O)c1ccc(CC2CCCC2=O)cc1 (stereo not given)
inactive: Potency [1] | Potency [2] | outcome [3] | outcome [4] | outcome [5] | Potency [7] | Potency [6]

CC1=NS(=O)(=O)c2cc(Cl)ccc2N1
inactive: Potency [1] | Potency [2] | outcome [3] | Potency [8] | outcome [5] | Potency [7] | Potency [6]

NC(=O)N1c2ccccc2C=Cc2ccccc21
inactive: Potency [1] | Potency [2] | outcome [3] | outcome [4] | outcome [5] | Potency [7] | Potency [6]

Nc1ncn([C@@H]2O[C@H](CO)[C@@H](O)[C@H]2O)c(=O)n1
inactive: Potency [2] | outcome [3] | Potency [8] | outcome [5] | Potency [7]
active: Potency [1] 8.91 µM | Potency [6] 1.12 µM

C#CCN(C)CCCOc1ccc(Cl)cc1Cl
inactive: Potency [1] | Potency [2] | outcome [3] | Potency [8] | outcome [5] | Potency [7] | Potency [6]

C[C@]12CC[C@@H]3c4ccc(O)cc4C[C@@H](CCCCCCCCCS(=O)CCCC(F)(F)C(F)(F)F)[C@H]3[C@@H]1CC[C@@H]2O (stereo not given in full)
inactive: Potency [1] | Potency [2] | outcome [3] | Potency [8] | outcome [5] | Potency [7] | Potency [6]

Cc1nc2ccccn2c(=O)c1CCN1CCC(C(=O)c2ccc(F)cc2)CC1
inactive: Potency [1] | Potency [2] | outcome [3] | Potency [8] | outcome [5] | Potency [7] | Potency [6]

CN(C)CCOC(=O)COc1ccc(Cl)cc1
inactive: Potency [1] | Potency [2] | outcome [3] | outcome [4] | outcome [5] | Potency [7] | Potency [6]

C=CCc1ccccc1OCC(O)CNC(C)C (stereo not given)
inactive: Potency [1] | Potency [2] | outcome [3] | outcome [4] | outcome [5] | Potency [7] | Potency [6]

CN1CCN(C2=Nc3ccccc3Oc3ccc(Cl)cc32)CC1
inactive: Potency [1] | Potency [2] | outcome [3] | outcome [4] | outcome [5] | Potency [7] | Potency [6]

CCN(CC)CCOCCOC(=O)C1(c2ccccc2)CCCC1
inactive: Potency [1] | Potency [2] | outcome [3] | outcome [4] | outcome [5] | Potency [7] | Potency [6]

CCN1CCC[C@H]1CNC(=O)c1c(O)c(Cl)cc(Cl)c1OC
inactive: Potency [1] | Potency [2] | outcome [3] | outcome [4] | outcome [5] | Potency [7] | Potency [6]

COc1ccc2c(c1OC)C(=O)O[C@@H]2[C@H]1c2c(cc3c(c2OC)OCO3)CCN1C
inactive: Potency [1] | Potency [2] | outcome [3] | outcome [4] | outcome [5] | Potency [7] | Potency [6]

CN(C(=O)CCCOc1ccc2[nH]c(=O)ccc2c1)C1CCCCC1
inactive: Potency [1] | Potency [2] | outcome [3] | Potency [8] | outcome [5] | Potency [7] | Potency [6]

CN(C)C(=O)Oc1ccc[n+](C)c1
inactive: Potency [1] | Potency [2] | outcome [3] | Potency [8] | outcome [5] | Potency [7] | Potency [6]

CCN(Cc1ccncc1)C(=O)C(CO)c1ccccc1 (stereo not given)
inactive: Potency [1] | Potency [2] | outcome [3] | outcome [4] | outcome [5] | Potency [7] | Potency [6]

OCCN1CCN(CCCN2c3ccccc3C=Cc3ccccc32)CC1
inactive: Potency [1] | Potency [2] | outcome [3] | Potency [8] | outcome [5] | Potency [7] | Potency [6]

CC(C)NCC(O)c1cc(O)cc(O)c1 (stereo not given)
inactive: Potency [1] | Potency [2] | outcome [3] | outcome [4] | outcome [5] | Potency [7] | Potency [6]

CN1CCN(CC(=O)N2c3ccccc3C(=O)Nc3cccnc32)CC1
inactive: Potency [1] | activity change, negative = inhibition [2] -1.82% [at 3.83 µM] | outcome [3] | activity change, negative = inhibition [8] -2.97% [at 6.17 µM] | outcome [5] | Potency [7] | Potency [6]

C[C@@H](O)[C@H]1C(=O)N2C(C(=O)O)=C(SCCN=CN)C[C@H]12
inactive: Potency [1] | Potency [2] | outcome [3] | Potency [8] | outcome [5] | Potency [7] | Potency [6]

C[C@H](CS)C(=O)N1CCC[C@H]1C(=O)O
inactive: outcome [3] | Potency [8] | outcome [4] | Potency [6]

COCCCC/C(=N\OCCN)c1ccc(C(F)(F)F)cc1
inactive: Potency [1] | outcome [3] | Potency [8] | outcome [4] | outcome [5] | Potency [7] | Potency [6]

CN(C)CCCN1c2ccccc2Sc2ccc(C(F)(F)F)cc21
inactive: Potency [2] | outcome [3] | Potency [8] | outcome [5] | Potency [7] | Potency [6]
